A selection: hits, their analogues and other compounds. The true share with any hit is near 18%.
TDP1 cell noCPT = qHTS for Inhibitors of human tyrosyl-DNA phosphodiesterase 1 (TDP1): qHTS in cells in absence of CPT. DT40 Tdp1-/- hTDP1 cells, no CPT, ATP luminescence, 48 h. Potency, µM (top dose mostly 46.2 µM), for the others: at the highest dose activity change, negative = growth inhibition, usual class: inhibitors. actives 15% (n = 420,000). AID 686978, 2013; further: potency means the concentration at half of the fitted maximal effect; on the % scale 0 is the no-effect control and ±100 the full control effect; nearly all actives have a fitted effect of over 55% in size
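Readout: luminescence from CellTiter-Glo after 30 min in the dark at RT. Cells: DT40 Tdp1-/- with stable hTDP1, 400/well. Exposure: compounds alone, ≥48 hr, 37 °C.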
TGFb SMAD3 inh = inhibitors of TGF-b signaling. HepG2 CAGA-GFP TGF-b/SMAD3 reporter, GFP fluorescence, 18 h; TGF-beta stimulated, 500 pg/mL final. Potency, µM (doses to about 46.1 µM), for the others: at the top dose activity, negative = inhibition, hits mostly inhibitors. actives 1.2% (n = 410,000). AID 588855; further: potency means the concentration at half of the fitted maximal effect; on the % scale 0 is the no-effect control and ±100 the full control effect; nearly all actives have a fitted effect of over 65% in size
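HEPG2 CAGA-GFP cells (1000/well, DMEM with 1% FBS) were pre-incubated 2 h at 37 degrees C, given compound by pin tool, then stimulated with TGF-beta at 500 pg/mL final for 18 h before per-cell GFP fluorescence imaging.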
TDP1 cell CPT = growth inhibition of DT40 Tdp1-/-;hTDP1 cells with camptothecin (screen for TDP1 inhibitors); chicken DT40 Tdp1-/-;hTDP1 cells + 20 nM CPT, ATP luminescence, 48 h; Potency, µM (highest dose often 46.2 µM), inactives show at the top dose activity change, negative = growth inhibition, usual class: inhibitors; actives 12% (n = 420,000); further: potency means the concentration at half of the fitted maximal effect; on the % scale 0 is the no-effect control and ±100 the full control effect; nearly all actives have a fitted effect of over 55% in size
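Cell growth measured by CellTiter-Glo luminescence after a minimum 48 h, 37 C compound exposure with 20 nM CPT in Tdp1-knockout DT40 cells stably expressing hTDP1, seeded 400/well; qHTS titration format.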
HepG2 viability = counter-screen for TGF-b inhibitors: cytotoxicity in HepG2 cells; HepG2 CAGA-GFP viability, ATP luminescence, 18 h; Potency, µM (titrated, usually from 46.1 µM), for the others: top-dose activity change, negative = cytotoxicity, most hits filed as cytotoxic; actives 0.76% (n = 410,000); AID 588856; further: potency means the concentration at half of the fitted maximal effect
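CellTiter-Glo luminescence gave cytotoxicity after 18 hours at 37 degrees C. The cells were HepG2 CAGA-GFP in 1% FBS DMEM, stimulated with 500 pg/mL TGF-beta after compound addition. %Activity was normalised to no-cell wells (complete cell-killing) and DMSO (no toxicity), and curves were fitted and classified.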
TDP1 block = inhibitors of human tyrosyl-DNA phosphodiesterase TDP1; AID 485290; recombinant TDP1, AlphaScreen DNA substrate cleavage; Potency, µM (series often up to 130 µM), without a hit: at the top dose activity change, negative = inhibition, hits mostly inhibitors; Q9NUW8; actives 0.28% (n = 350,000); further: potency means the concentration at half of the fitted maximal effect; on the % scale 0 is the no-effect control and ±100 the full control effect; nearly all actives have a fitted effect of over 40% in size
Target sequence (Q9NUW8 whole entry, looked up): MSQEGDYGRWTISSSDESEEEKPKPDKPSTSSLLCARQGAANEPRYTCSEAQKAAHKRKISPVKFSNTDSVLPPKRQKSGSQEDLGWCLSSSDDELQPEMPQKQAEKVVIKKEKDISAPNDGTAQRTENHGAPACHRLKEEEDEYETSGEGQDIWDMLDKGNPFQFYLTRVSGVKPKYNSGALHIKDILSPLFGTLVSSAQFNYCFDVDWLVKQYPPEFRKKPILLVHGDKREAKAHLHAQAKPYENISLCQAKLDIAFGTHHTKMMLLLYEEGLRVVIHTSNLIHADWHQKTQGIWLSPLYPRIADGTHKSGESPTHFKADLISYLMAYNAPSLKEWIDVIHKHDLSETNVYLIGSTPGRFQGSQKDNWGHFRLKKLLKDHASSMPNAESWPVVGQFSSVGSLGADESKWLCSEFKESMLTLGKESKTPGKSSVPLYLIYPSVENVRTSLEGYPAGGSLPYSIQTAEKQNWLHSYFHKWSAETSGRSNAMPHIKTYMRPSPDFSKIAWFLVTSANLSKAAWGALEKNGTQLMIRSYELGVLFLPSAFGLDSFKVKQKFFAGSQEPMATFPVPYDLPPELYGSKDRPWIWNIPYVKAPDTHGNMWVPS
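Recombinant human Tdp1 (E. coli-expressed, 1 nM final) preincubated with compounds 15 min at room temperature, then 5'-biotin/3'-phosphotyrosine-FITC DNA substrate (15 nM final) added for 5 min. AlphaScreen beads (10 ug/ml final) added 10 min; cleavage lowers signal.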
IL1B secr inh = blocks inflammasome-driven IL-1 beta release; THP-1 LPS/ATP IL-1B secretion, AlphaLISA, 16 h; active compounds read low; activity change, % at 57.5 µM; actives 4.7% (n = 360,000); in the data active means activity change below about -50%; inconclusive means mostly about -30% to -49%; further: on the % scale 0 is the no-effect control and ±100 the full control effect
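THP-1 cells pretreated 1 hr with compounds (up to 57.5 uM final), then stimulated with LPS (250 ng/mL final) plus ATP (1.25 mM final); secreted IL-1B measured by AlphaLISA after 16 hr, decreased signal indicating inhibition.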
* marks the source's active call; other numbers are inactive results; ? = inconclusive; . = not tested or not shown; [ ] = another dose, or the depositor's remark. Unless noted, the call rests on the fitted dose curve; in most records, active means well fitted curve in the direction sought with a large enough effect; inconclusive means small, poorly fitted or top-dose-only effect, or another doubt; inactive means no such curve, though single readings can be large; an effect the other way counts as inactive or inconclusive.

SMILES | TDP1 cell noCPT | TGFb SMAD3 inh | TDP1 cell CPT | HepG2 viability | TDP1 block | IL1B secr inh
O=S(=O)(Nc1cccc(-c2ccc(N3CCCC3)nn2)c1)c1ccccc1C(F)(F)F | -10.6% | ? | 2.6% | -17.1% | 6.5% | .
COc1ccc(C2=CC(=O)C[C@H](c3ccc(F)cc3)C2)cc1F | ? | -7.6% | 20.6µM* | -1.9% | -0.1% | 0.0
COC(=O)c1[nH]c2ccc(C)cc2c1NC(=O)CN1CCN(c2ccc(F)cc2)CC1 | 15.8µM* | -0.9% | 11.2µM* | -4.1% | 6.8% | -6.1
COc1ccccc1/C=C/C=N/NC(=O)c1cccs1 | 6.51µM* | -10.4% | 20.6µM* | -16.9% | 6.2% | -14.8
COc1ccc(Br)cc1CN(C)C(C)C(=O)Nc1cc([N+](=O)[O-])ccc1OC (configuration not stated) | 23.1µM* | -19.6% | ? | -2.8% | 3.4% | 33.4
N#Cc1cnc(SCC(=O)NNC(=O)COc2cccc3ccccc23)nc1N | 3.5% | 3.8% | 1.2% | -2.6% | 4.6% | 33.2
O=c1cc(CSc2ccccc2)[nH]c2ccc(F)cc12 | 16.4µM* | -25.3% | 11.6µM* | -60.2% | 0.0% | .
COc1ccc(Cl)c2sc(N(CCN(C)C)C(=O)c3ccc4c(c3)OCCO4)nc12 | ? | -0.3% | ? | -3.5% | -4.8%[0.505 µM] | -95.6*
CNc1ccccc1NC(=O)C1CCCN1C(=O)OCc1ccccc1 (configuration not stated) | 16.9% | -5.4% | 9.6% | -4.0% | 1.0% | 5.3
Cc1noc(/C=C/N(C)C)c1S(=O)(=O)N1CCN(c2ccccc2)CC1 | ? | ? | -26.3% | -23.5% | 3.7% | -14.1
CC(C)(C)NC(=S)N/N=C\c1ccc(-c2ccc([N+](=O)[O-])cc2)o1 | 9.2µM* | 6.5% | 9.2µM* | 17.9% | . | .
Cc1ccc(-c2nc(CCNC(=O)C(=O)Nc3ccc(C)cc3C)cs2)cc1 | -19.9% | 0.0% | -2.8% | 7.5% | 0.0% | .
COc1ccc([C@H]2CC(=O)C=C(c3ccc4cc[nH]c4c3)C2)cc1 | 23.1µM* | -29.1% | 25.9µM* | 0.6% | -0.9% | -7.0
CCOC(=O)[C@@](C)(N)Cc1ccc(O)c(O)c1 | -24.8%[21.1 µM] | . | ? | . | . | .
COc1ccc(C2Nc3ccccc3C(=O)N2Cc2ccco2)cc1COc1ccc([N+](=O)[O-])cc1 (configuration not stated) | 23.1µM* | -13.1% | ? | -29.0% | 1.2% | ?
CCOc1ccccc1NC(=O)c1cn(C2CCCCC2)c(=O)c2c1c1ccccc1n2C | ? | -19.9% | ? | -8.6% | -2.5% | .
COc1ccc(NC(=O)Cn2c(=O)n(-c3ccc(OC)cc3OC)c(=O)c3c(C)c(C)sc32)cc1 | -17.0% | ? | -14.3% | -4.0% | 5.7% | 2.9
CC(=O)N1CCN(C(=O)C(Cc2c[nH]c3ccccc23)NC(=O)c2ccccc2Cl)CC1 (configuration not stated) | -10.3% | 7.6% | -8.1% | 16.9% | 7.4% | 6.0
CC1CCCC(NC(=O)CSC2=Nc3ccccc3C3CC=NN23)C1C (configuration not stated) | ? | 2.0% | ? | 7.0% | -4.4% | 3.8
CNC(=S)N(CCc1c(C)[nH]c2ccc(C)cc12)Cc1cc(OC)c(OC)c(OC)c1 | 14.6µM* | -3.8% | ? | -5.4% | 7.9% | -8.7
Cc1ccc(CNC(=O)c2cn(C3CCCCC3)c(=O)c3c2c2ccccc2n3C)o1 | 16.4µM* | -9.5% | 11.6µM* | -9.5% | 1.8% | -86.4*
Cc1cc(N2CCN(c3ccc([N+](=O)[O-])c4cccnc34)CC2)c2ccccc2n1 | 5.8µM* | ? | 8.2µM* | 3.16µM* | 2.7% | -94.4*
O=C(C1CC(=O)N(c2ccc3c(c2)OCCO3)C1)N1CCN(c2ccccc2O)CC1 (configuration not stated) | ? | -24.1% | 20.6µM* | -4.0% | 2.8% | -9.0
C=CCn1c(SCc2csc(-c3ccc(Cl)cc3)n2)nnc1-c1ccccc1OC | ? | ? | 23.1µM* | -21.1% | 2.7% | -29.2
CN1CN(C)C(c2ccncc2)=C1c1ccncc1 | -17.6% | 7.8% | -6.7% | 2.3% | -4.3% | 18.2
SMILES | TDP1 cell noCPT | TGFb SMAD3 inh | TDP1 cell CPT | HepG2 viability | TDP1 block | IL1B secr inh
O=C1/C(=C/c2ccc(O)cc2)CCc2ccc([N+](=O)[O-])cc21 | 16.4µM* | ? | ? | 10.6% | 2.5% | ?
CCn1nc(C)cc1-c1nnc(Sc2ncc([N+](=O)[O-])s2)n1C | 0.581µM* | 2.82µM* | 0.581µM* | 3.98µM* | . | -99.2*
COc1ccccc1/C=C/C(=O)OCC(=O)N1c2ccccc2CC1C (configuration not stated) | -12.7% | 6.1% | -27.2% | -7.5% | -3.4% | 0.0
CC(C)=CCN1CCC(n2nccc2NC(=O)c2ccccc2Cl)CC1 | 20.6µM* | 1.4% | -25.7% | -3.4% | 1.1% | ?
CCc1cc(=O)oc2cc(C)cc(OC(C)C(=O)NC3CCN(Cc4ccccc4)CC3)c12 (configuration not stated) | ? | -2.6% | ? | -18.4% | 3.9% | -62.8*
CSc1ccc(Cl)c(C(=O)NCCCn2ccnc2)c1 | -15.2% | 3.9% | 2.8% | 5.0% | . | -2.6
O=C(NCCOc1ccccc1)c1ccccc1SCC(=O)N1CCCC1 | -18.4% | -8.1% | -3.7% | -24.7% | 0.3% | 16.7
COc1ccc(C(NC(=O)C2CCN(Cc3ccc(Oc4ccccc4)cc3)CC2)c2ccccc2C)cn1 (configuration not stated) | 18.4µM* | -11.2% | 20.6µM* | -37.0% | . | ?
Cc1ccc(Cc2c(-c3ccc(C)cc3)nc3cc(C)ccn23)cc1 | 20.6µM* | ? | 20.6µM* | -70.5% | . | -6.0
CC(C)c1ncc([N+](=O)[O-])n1C | 8.2% | . | 15.7% | . | . | .
CCOc1ccc(-c2cc(CCCC(=O)NCCc3cc(OC)c(OC)c(OC)c3)no2)cc1 | ? | ? | ? | 2.5% | 6.4% | .
COc1cccc(C2(c3cccc(OC)c3)CC2C(=O)Nc2ccccc2Cl)c1 (configuration not stated) | 23.1µM* | -22.8% | ? | -22.6% | 0.6% | 10.5
Cc1nc2ccn(Cc3cccnc3)c(=O)c2cc1C(=O)NCc1ccccc1 | -12.6% | -3.8% | 3.7% | -20.5% | 3.2% | .
